Among all 69,000 compounds or so, about 8,600 (12%) showed an effect of 50% or more. This is one part of a sample in which strong results are shown more often than they occur.
test system: Plasmodium berghei; assay: Screen against P. berghei liver stage (PbLuc), transformed with Luciferase, at 10uM; type: functional, HepG2; conditions: tested at 10 uM

**Q.** With `Cc1nnc(NC(=O)CN2CCOC(Cn3cccn3)C2)s1` (stereo unspecified) as the molecule, how does the INHIBITION read?
**A.** 17.4%

**Q.** For `Cc1cccc(-c2noc(CN3CCc4c(ncn4C4CC4)C3)n2)c1`, which INHIBITION is on record?
**A.** 18.3%

**Q.** `CCN(C)C(=O)c1cnc(-c2noc3cc(N4CCCCC4)ccc23)s1` was tested. Which INHIBITION did it give?
**A.** 76.3%

**Q.** For `CN(C)C(=O)CN1CCCCC1c1nc(N)ncc1-c1cccc(F)c1` (stereo unspecified), which INHIBITION is on record?
**A.** 39.8%

**Q.** How did the INHIBITION turn out when `CN(C(=O)c1ccc(C#N)cc1)C1CCN(c2ccccn2)CC1` was run?
**A.** -39.5%

**Q.** `Cn1c(-c2ccc(F)cc2)cn2cc(C(=O)N3CC[C@@H](O)C3)nc2c1=O` was tested. Which INHIBITION did it give?
**A.** 40.7%

**Q.** For `CCS(=O)(=O)N(C)CCCNCc1c(C)nn(C)c1N(C)C`, which INHIBITION is on record?
**A.** 19.15%

**Q.** With `COC[C@@H]1CCC[C@]12CN(S(=O)(=O)c1cccs1)CCO2` as the molecule, how does the INHIBITION read?
**A.** 54.1%

**Q.** How did the INHIBITION turn out when `CN(C)C(=O)N1C[C@H]2CC[C@@H](C1)N(C/C=C/c1ccc(F)cc1)C2` was run?
**A.** -27.7%

**Q.** `O=C(C1CCOCC1)N1C[C@@H]2C[C@@H](c3nc(C4CC4)cs3)O[C@@H]2C1` was tested. Which INHIBITION did it give?
**A.** 31.8%

**Q.** How did the INHIBITION turn out when `Cn1cc(CN2CCCC23CCN(C(=O)c2ccncc2)CC3)cn1` was run?
**A.** 36.4%

**Q.** With `COCc1noc(Cn2c(C)cc(C(F)(F)F)cc2=O)n1` as the molecule, how does the INHIBITION read?
**A.** 41.2%

**Q.** Which INHIBITION does the source give for `CC(C(=O)N1CCOCC1)n1cncn1` (stereo unspecified) here?
**A.** -18.8%

**Q.** For `CC(NCc1ccc(OCC(N)=O)cc1)c1ccc(Cl)cc1` (stereo unspecified), which INHIBITION is on record?
**A.** 43.3%

**Q.** With `COc1ccccc1C1(NCc2c(C)nc3c(C)cccn23)CCCC1` as the molecule, how does the INHIBITION read?
**A.** 49%

**Q.** `Cn1ccnc1CN1CCCC1CCc1ccccc1` (stereo unspecified) was tested. Which INHIBITION did it give?
**A.** -67.9%

**Q.** How did the INHIBITION turn out when `CCCc1cc(C(=O)N[C@@H]2CCC[C@@H](N3CCCC3)[C@@H]2O)no1` was run?
**A.** 13.7%

**Q.** With `CCC(CNC(=O)CNC(C)=O)Oc1cccc(F)c1` (stereo unspecified) as the molecule, how does the INHIBITION read?
**A.** 51.7%

**Q.** Which INHIBITION does the source give for `Cc1cn2nc(N3CCN(Cc4cc(C)on4)CC3)sc2n1` here?
**A.** 7.08%

**Q.** With `Cn1ccc(C(=O)NCc2ccc(CN3CCCC3)cc2)cc1=O` as the molecule, how does the INHIBITION read?
**A.** -2.19%

**Q.** `OCCC1CN(c2ncnc3[nH]cnc23)CCN1Cc1ccccc1` (stereo unspecified) was tested. Which INHIBITION did it give?
**A.** 62.4%

**Q.** With `Cc1nc(CN(C)C(=O)c2cc(C)sc2NC(=O)C(C)(C)C)no1` as the molecule, how does the INHIBITION read?
**A.** 18%

**Q.** `CC(c1nc(C2CC2)no1)N(C)Cc1cccc(F)c1` (stereo unspecified) was tested. Which INHIBITION did it give?
**A.** 53.4%

**Q.** For `CNS(=O)(=O)c1cccc(C(C)NCc2ccc(F)cc2F)c1` (stereo unspecified), which INHIBITION is on record?
**A.** 65.4%

**Q.** `Cn1c(C2CC2)nc2c1CCN(CCOc1cccc(F)c1)C2` was tested. Which INHIBITION did it give?
**A.** 11.9%

**Q.** For `COc1ccccc1C1(CNc2nnc(C)c(C)c2C#N)CCOCC1`, which INHIBITION is on record?
**A.** -10.2%

**Q.** How did the INHIBITION turn out when `Cc1csc2c(N3CCNC(C(=O)N4CCCC4)C3)ncnc12` (stereo unspecified) was run?
**A.** -10.1%

**Q.** For `COCC(=O)N1CCC[C@]2(C(=O)N(C)C)CN(c3ccccn3)C[C@@H]2C1`, which INHIBITION is on record?
**A.** -4.56%

**Q.** `O=C(Cc1cccs1)NS(=O)(=O)c1cccc2cnccc12` was tested. Which INHIBITION did it give?
**A.** 36.3%

**Q.** `O=C(O)c1cn(CC2CCCN(c3nccc4occc34)C2)nn1` (stereo unspecified) was tested. Which INHIBITION did it give?
**A.** -2.48%

**Q.** Which INHIBITION does the source give for `COC1COC2(CCN(C(=O)c3cnc(C)cn3)CC2)C1` (stereo unspecified) here?
**A.** -21.7%

**Q.** For `CN(Cc1ccco1)C(=O)C1CSCN1C(=O)c1cccs1` (stereo unspecified), which INHIBITION is on record?
**A.** -31.8%

**Q.** Which INHIBITION does the source give for `Cc1cccc(C)c1OC1CCN(Cc2ccn(C)c(=O)c2)CC1` here?
**A.** 58%

**Q.** For `COc1ccccc1C(C)CC(=O)N1CCCS1(=O)=O` (stereo unspecified), which INHIBITION is on record?
**A.** -6.7%

**Q.** `Fc1ccc(N2CCCN(c3ccc(Cn4ccnc4)cn3)CC2)cc1` was tested. Which INHIBITION did it give?
**A.** 92.8%

**Q.** For `CN1CCN(C(=O)[C@@H]2CC[C@@H]3[C@@H](CCN3c3ncccn3)O2)CC1`, which INHIBITION is on record?
**A.** 34.6%

**Q.** How did the INHIBITION turn out when `O=C(NCC1CC1)C1CCC2(CCN(C(=O)c3ccncc3)CC2)O1` (stereo unspecified) was run?
**A.** -6.05%

**Q.** How did the INHIBITION turn out when `Cc1ccc(OCC(=O)Nc2cc(C(=O)O)cc(S(C)(=O)=O)c2)cc1C` was run?
**A.** 45.6%

**Q.** How did the INHIBITION turn out when `O=C(NCCN1CCCCCC1=O)c1ccn(-c2ccc(F)cc2)n1` was run?
**A.** 13.3%

**Q.** Which INHIBITION does the source give for `CCN(CC1CCOC1)C(=O)c1ccn(-c2ccc(OC)cc2)n1` (stereo unspecified) here?
**A.** -2.48%

**Q.** For `Cc1ncccc1NC(=O)[C@H]1C[C@@H]2CCN(Cc3ccsc3)C[C@H]2O1`, which INHIBITION is on record?
**A.** 75.4%

**Q.** How did the INHIBITION turn out when `COc1ccccc1CCN1CCCC(CN(C)Cc2cc(C)n[nH]2)C1` (stereo unspecified) was run?
**A.** 36.8%

**Q.** With `O=C(c1c[nH]cn1)N1CCC(F)(F)C2(CCN(c3ncccn3)C2)C1` (stereo unspecified) as the molecule, how does the INHIBITION read?
**A.** 2.41%

**Q.** `Cc1cccc(CN2C[C@@H]3CN(C(=O)c4ccsc4)C[C@@H]3C2=O)n1` was tested. Which INHIBITION did it give?
**A.** 23.6%

**Q.** Which INHIBITION does the source give for `CS(=O)(=O)c1cnc(C2CCCC2)nc1C1CCCNC1` (stereo unspecified) here?
**A.** 16.5%

**Q.** `Cc1csc(N2CCN(Cc3nnsc3Cl)CC2C)n1` (stereo unspecified) was tested. Which INHIBITION did it give?
**A.** 45.2%

**Q.** For `COc1c(CNCCNC(=O)c2ccccc2)c(C)nn1C`, which INHIBITION is on record?
**A.** 15.3%

**Q.** `OC1(CN2CCCCC2)CCN(c2ccc(C(F)(F)F)cn2)C1` (stereo unspecified) was tested. Which INHIBITION did it give?
**A.** 59.4%

**Q.** How did the INHIBITION turn out when `Cc1nc(CN)cc(NCc2ccccc2-n2cncn2)n1` was run?
**A.** 33.7%

**Q.** For `Fc1cccc(CN2CCC(c3noc(-c4cnccn4)n3)CC2)c1F`, which INHIBITION is on record?
**A.** -11.4%

**Q.** How did the INHIBITION turn out when `O=S(=O)(NCC1CCN(c2cnccn2)CC1)C1CC1` was run?
**A.** 27.5%
